D1 ag = Allosteric Agonists of the Human D1 Dopamine Receptor: qHTS; HEK293 T-REx D1 cells, calcium flux, agonist mode; activation, % at 2 µM; 360,000 compounds, 1% hits
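Inducible HEK293 T-REx D1 cells, force-coupled to calcium signalling, were plated at 4000 cells/well with tetracycline and held overnight at 30 C. After no-wash calcium dye loading, compound-evoked calcium rise over 180 s flagged agonists.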
USP1-UAF1 inh = Inhibitors of USP1/UAF1: Primary Screen | Potency, µM (series often up to 57.1 µM), usual class: inhibitors | Ubiquitin carboxyl-terminal hydrolase 1 (Homo sapiens), O94782 | recombinant USP1/UAF1, Ub-Rhodamine cleavage fluorescence | 390,000 compounds, 0.23% hits | AID 743255, 2014; active = well fitted inhibition curve with a large enough effect; inconclusive = small, poorly fitted or top-dose-only effect; inactive = no such curve, though single readings can be large or run the other way; also: nearly all actives have a fitted effect of over 60% in size
Target sequence (O94782 whole entry, looked up): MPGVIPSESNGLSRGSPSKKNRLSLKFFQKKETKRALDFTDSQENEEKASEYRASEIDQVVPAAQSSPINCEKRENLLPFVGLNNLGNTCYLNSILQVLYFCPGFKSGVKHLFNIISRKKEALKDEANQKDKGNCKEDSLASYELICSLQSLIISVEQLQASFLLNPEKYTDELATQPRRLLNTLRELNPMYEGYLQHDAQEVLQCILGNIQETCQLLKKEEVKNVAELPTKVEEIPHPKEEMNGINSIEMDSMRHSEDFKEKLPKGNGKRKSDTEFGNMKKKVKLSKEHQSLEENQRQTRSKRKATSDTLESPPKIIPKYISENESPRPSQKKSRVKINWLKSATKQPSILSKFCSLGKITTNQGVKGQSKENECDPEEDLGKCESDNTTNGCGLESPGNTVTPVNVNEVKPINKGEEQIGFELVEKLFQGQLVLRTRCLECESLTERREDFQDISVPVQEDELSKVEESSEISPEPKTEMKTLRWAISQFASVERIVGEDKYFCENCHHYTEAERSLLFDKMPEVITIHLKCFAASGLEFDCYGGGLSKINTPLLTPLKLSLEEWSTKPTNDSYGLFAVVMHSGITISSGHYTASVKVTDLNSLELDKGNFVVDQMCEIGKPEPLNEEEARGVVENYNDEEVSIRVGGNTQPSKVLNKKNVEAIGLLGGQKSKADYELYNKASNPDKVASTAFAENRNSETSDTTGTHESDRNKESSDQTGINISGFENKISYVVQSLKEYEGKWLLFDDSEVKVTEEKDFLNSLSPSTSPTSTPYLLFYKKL
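High-throughput fluorogenic screen: 1nM USP1/UAF1 complex, Ub-Rho substrate 150nM final, 50mM HEPES pH 7.8 with 0.5mM EDTA, 0.1 mg/ml BSA, 1mM TCEP and 0.01% Tween-20.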
D1 potentiator = Potentiators of Human D1 Dopamine Receptor: qHTS. D(1A) dopamine receptor (Homo sapiens), P21728. HEK293 TREx D1 cells, calcium flux, dopamine EC20 potentiation. potentiation, % at 10 µM. 360,000 compounds, 0.036% hits; in the data active = potentiation above about 30%
D1 antagonist = Antagonist of Human D 1 Dopamine Receptor: qHTS; HEK293 TREx D1 cells, calcium flux, dopamine EC80; stronger effect = lower value; activity change, negative = inhibition, % at 10 µM; 360,000 compounds, 3.2% hits; D(1A) dopamine receptor (Homo sapiens), P21728; in the data active = activity change below about -30%
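Using tetracycline-induced force-coupled D1 Hek293 cells and a calcium dye, signals were followed for 180 s after compound, then for 180 s after EC80 dopamine, to detect inhibitors.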
TRHR PAM = qHTS for Small Molecule Agonists and Allosteric Enhancers of Human TRH Receptor: Primary Screen for Enhancers; enhancement, % at 2 µM; Thyrotropin-releasing hormone receptor (Homo sapiens), P34981; 360,000 compounds, 0.66% hits; TRHR cells, fluo-8 calcium fluorescence, EC20 TRH enhancement; AID 493056, 2011; in the data active = enhancement above about 30%
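TRHR-expressing cells loaded with fluo-8 calcium dye were read kinetically (ex 480/em 530) during compound addition, then stimulated with an EC20 of TRH (10 nM final). Enhancement of the Gq-mediated intracellular calcium response was scored.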
TRHR agonist = qHTS for Small Molecule Agonists and Allosteric Enhancers of Human TRH Receptor: Primary Screen for Agonists; activation, % at 2 µM; 360,000 compounds, 0.18% hits; TRHR cells, calcium flux fluo-8, FDSS agonist mode
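Fluo-8-loaded TRHR cells; 10 s baseline, compound added, kinetic Ca2+ fluorescence read 1/s, agonist mode.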
Large screens that a line does not name were inactive; ! = a repeat was not active. Sampled rows, rich in hits. Any-hit rate of the full collection: about 4.4%. Rule as the data show it, unless noted: active = activation above about 30%; inactive = the rest.

C#CCOCCOCCOCCNc1nc(N2CCN(C(=O)CCCCCCCCCCNC(=O)[C@H]([C@@H](C)CC)n3cc(CCCCCN)nn3)CC2)nc(N2CCN(C(=O)CCCCCCCCCCNC(=O)[C@H](CO)n3cc(CCCCCN)nn3)CC2)n1	D1 ag 50.1
OC1(c2ccc3c(c2)OCO3)CCN(Cc2ccccn2)CC1	D1 antagonist -40.2
Cc1ccnc(NS(=O)(=O)c2ccc(NC(=O)c3cc(=O)c4ccc(C)c(C)c4o3)cc2)n1	none
COc1ccc(CN2CCN(C(=O)c3ccc(-c4ccccc4)cc3)CC2)c(OC)c1OC	none
Cc1cccc(C(=O)NNC(=S)NC(=O)c2cccs2)c1	D1 ag 75.7
Cc1oc2ccc(O)c(CN3CCN(C)CC3)c2c1C(=O)Nc1cccc(C(F)(F)F)c1	D1 ag 62, D1 antagonist -46
CCCC(C)C(=O)Nc1ccc(Cl)cn1 (configuration not stated)	D1 antagonist -34
Cc1sc2ncnc(N/N=C/c3cccc(O)c3)c2c1C	none
CCn1nnnc1SCC(=O)NCc1ccco1	none
COc1cc2nc(Nc3ccc(C)c(C)c3)nc(N)c2cc1OC	D1 antagonist -35!
O=C(NC(NC(=S)Nc1cc(Cl)ccc1Cl)C(Cl)(Cl)Cl)c1ccco1 (configuration not stated)	D1 antagonist -40
CC(C)C1COC(c2cccn2Cc2ccccc2Cl)=N1 (configuration not stated)	D1 antagonist -38
CCCCCOc1ccc(CSC(=N)N)cc1[N+](=O)[O-]	D1 ag 56
COc1ccc(C2=C(C)C(=O)N(Cc3ccc(C(=O)NCc4cccc(C)c4)cc3)S2(=O)=O)cc1	none
CCNC(=O)C1CCN(S(=O)(=O)c2ccc3c(c2)CCCN3C(C)=O)CC1	none
O=C(Nc1ccc(NC(=O)c2cccs2)cc1)c1ccccc1	none
CCc1nn(CC(=O)NCCCN(CC)CC)c(=O)c2cc3occc3n12	none
COc1cc(OC)c(NC(=O)c2sc3nc4n(c(=O)c3c2C)CCCC4)cc1Cl	none
Cc1cccc(Cn2cccc2CNS(=O)(=O)c2ccccc2F)c1	none
COc1nc(-c2ccc(C)cc2)ccc1-c1noc(-c2cccnc2)n1	none
COc1ccc(/C(C)=N/NC(=O)c2nnn(-c3nonc3N)c2-c2cccs2)cc1	D1 ag 57
CN=c1sc2c(n1C)C(=O)c1ccccc1C2=O	USP1-UAF1 inh 16µM (no result: D1 ag, D1 potentiator, D1 antagonist, TRHR PAM, TRHR agonist)
COc1ccccc1N1CCN(C(=O)CSc2ncnc3scc(-c4ccccc4)c23)CC1	none
COc1ccc(-c2[nH]c3ccccc3c2SCCNC(=O)c2cc(OC)c(OC)c(OC)c2)cc1	none
COc1ccc2c(C)cc(C)nc2n1	D1 antagonist -33
COc1ccccc1C(=O)OCc1cc(=O)n2nc(C3CC3)sc2n1	USP1-UAF1 inh inconclusive
O=C1C=CC(=O)N1c1cccc(-c2ccccc2)c1	D1 antagonist -42.6
CN(Cc1ccccc1)C(=O)c1nc2ccccn2c1CNCCCOc1cccnc1	none
CC(C)(C)OC(=O)N1CCC(N2CCN(Cc3ccccc3)C(=O)C2=O)CC1	none
O=C(OCc1nnc(-c2ccc(Cl)cc2)o1)C12CC3CC(CC(O)(C3)C1)C2	D1 antagonist -75
CC(C)(C)c1ccc(C(=O)N2CCN(S(=O)(=O)c3ccc(Br)s3)CC2)cc1	D1 antagonist -32
CCOc1ccc(NS(=O)(=O)c2ccc3[nH]cc(C(=O)NCc4ccccc4)c(=O)c3c2)cc1	none
CCCCN(CC)CCCNC(=O)c1c(C)oc2ncnc(N3CCOCC3)c12	none
Cc1ccc(S(=O)(=O)Nc2cc(C(F)(F)F)ccc2N2CCOCC2)cc1	TRHR PAM 33
O=C(NCCc1ccc(Cl)cc1)C1CCN(S(=O)(=O)c2ccc3[nH]ccc3c2)CC1	none
Cc1ccc(-n2nnc(C(=O)Nc3cc(F)ccc3F)c2C)cc1F	none
CCOC(=O)c1cc(C)n(CC2CCC(C(=O)Nc3ccccc3OC)CC2)c1C (configuration not stated)	none
Cc1ccc2occ(CC(=O)N(Cc3ccc(Cl)cc3)Cc3ccco3)c2c1	D1 ag 90.1
CCOc1ccc(OCC)c(NS(=O)(=O)c2ccc(-c3coc(C)n3)cc2)c1	none
CN(C)CCCN(C(=O)c1cccc(N2C(=O)CCC2=O)c1)c1nc2cc3c(cc2s1)OCO3	TRHR PAM 32
CCOC(=O)C1CCCN(c2c(N3CCC(N4CCCCC4)CC3)c(=O)c2=O)C1 (configuration not stated)	D1 antagonist -33 (no result: D1 potentiator)
Cc1nc2nc(NC(=O)c3ccc(C(C)(C)C)cc3)[nH]n2c(=O)c1C	none
Cc1ccccc1CNc1nc(N(C)C)nc2c1cnn2C	none
CCc1ccc(/C=C2\Oc3c(ccc(O)c3CN3CCN(CCO)CC3)C2=O)cc1	D1 ag 64.4
O=C1CCCc2ccccc2N1Cc1ccc(Cl)cc1Cl	D1 ag 34.5
O=C(CSc1nc2c([nH]c3ccccc32)c(=O)n1-c1cccc(C(F)(F)F)c1)N1CCc2ccccc21	none
COc1ccccc1CN1CCC(CNC(=O)c2cnn(-c3ccc(C)c(C)c3)c2C2CCN(C(=O)OC(C)(C)C)CC2)CC1	none
Cc1ccc2c(Sc3ccccc3)c(C(=O)NCc3ccccc3F)[nH]c2c1	D1 antagonist -43.9
COc1ccc(C(=O)c2sc3nc4c(c(C(F)(F)F)c3c2N)CN(C(C)=O)CC4)cc1OC	USP1-UAF1 inh 39.8µM
NC(=O)CSc1ccc(S(=O)(=O)N2CCCCC2)cn1	D1 ag 41 (no result: D1 potentiator)
CSc1nn(Cc2cccc(Cl)c2)c(N(C(C)=O)C(C)=O)c1S(=O)(=O)c1ccccc1	D1 antagonist -61
CN1CCN(CCNC(=O)Nc2ccccc2C(F)(F)F)CC1	none
CCOC(=O)CN1C(=O)NC(C)(c2ccc(OC(F)F)cc2)C1=O (configuration not stated)	none
Cc1ccc(S(=O)(=O)Nc2cc(Cl)c3oc4c(c3c2)C(=O)CC(C)(C)C4)cc1	none
